Test [1] can be described thus: compounds binding Alexa647 anti-His antibody – biochemical, small-molecule microarray, 635 nm fluorescence, artefact control for SMM control protein annotation, primary screen (AID 1128).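 Note: score merges feature fluorescence with signal-to-noise for each printed compound spot.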 Conditions: higher = more signal.
The subject of test [2] is Human papillomavirus type 1a E7 protein (residues 1-88). The test can be described thus: HPV1a E7 small-molecule binders, primary screen, biochemical, small-molecule microarray, residues 1-88, 635 nm (AID 1129). The settings on record: small-molecule microarray binding, fluorescence 635 nm; higher = more signal.
Test [3] has as its target Focal adhesion kinase 1 (Homo sapiens) (UniProt Q05397). As to the kind of experiment: PTK2 protein binding on printed compound slides – biochemical, small-molecule microarray, 635/667 nm fluorescence, BSA, DTT, primary screen (AID 1130).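 Note: composite of spot emission at 667 nm and signal to noise over triplicate slides.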 The settings on record: 635 nm fluorescence, higher = more signal.
Test [4] deals with Fibrinogen (Alexa647-labelled). The test can be described thus: Alexa647-fibrinogen binding to printed small molecules – biochemical, small-molecule microarray, 635/667 nm fluorescence, artefact control for SMM control-protein annotation, profiling panel (AID 1131).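 Note: z-score merges 667 nm fluorescence with per-spot signal-to-noise over triplicate slides.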 Conditions: fibrinogen-A647 binding fluorescence, higher = more signal.
The target of test [5] is Follistatin (Homo sapiens) (UniProt P19883). As to the kind of experiment: FST protein binding to printed compounds – biochemical, small-molecule microarray, 635/667 nm fluorescence, primary screen (AID 1132). The settings on record: 635 nm fluorescence, higher = more signal.
The target in test [6] is Fibroblast growth factor 2 (Homo sapiens) (UniProt P09038). As to the kind of experiment: basic fibroblast growth factor binding to printed compounds – biochemical, small-molecule microarray, 635/667 nm fluorescence, primary screen (AID 1133). Conditions: FGF2, fluorescence 635/667, higher = more signal.
Test [7] can be described thus: JC-1 mitochondrial potential readout, lung cancer cells – cell-based, A549, JC-1 fluorescence, basal, 24 h, 100 nL, profiling panel (AID 1138).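 Note: A549 lung adenocarcinoma cells under basal conditions with no added stimulus; test concentration not given here.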 Conditions: higher = more signal.
The test system of test [8] is Lefty1. The test can be described thus: Lefty1 protein binding to printed compounds – biochemical, small-molecule microarray, 635/667 nm fluorescence, primary screen (AID 1139). Conditions: fluorescence 635/667, higher = more signal.
The subject of test [9] is wheat germ agglutinin (Triticum aestivum), Alexa647-labelled. As to the kind of experiment: Alexa647-WGA lectin binding to printed small molecules – biochemical, small-molecule microarray, 635/667 nm fluorescence, artefact control for SMM control-protein annotation, profiling panel (AID 1140).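 Note: score merges 667 nm feature emission with signal to noise over triplicate slides.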 Conditions: WGA-A647 binding, 635 nm fluorescence, higher = more signal.
Test [10] concerns the target Luciferin 4-monooxygenase (Photinus pyralis) (UniProt P08659). As to the kind of experiment: inhibition of purified Photinus pyralis luciferase – biochemical, luminescence, purified enzyme, 2006 set, primary screen (AID 1141).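 Note: cell-free assay with purified firefly luciferase at 100 ng per well in PBS; test concentration not given here.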 Conditions: purified firefly luciferase, SteadyGlo luminescence, 30 min; higher = more signal, called active from +8 up or from −8 down.

The structures appear in SMILES notation. The source made the active and inactive calls.

Chain of Focal adhesion kinase 1 (Homo sapiens) (Q05397 whole entry, looked up): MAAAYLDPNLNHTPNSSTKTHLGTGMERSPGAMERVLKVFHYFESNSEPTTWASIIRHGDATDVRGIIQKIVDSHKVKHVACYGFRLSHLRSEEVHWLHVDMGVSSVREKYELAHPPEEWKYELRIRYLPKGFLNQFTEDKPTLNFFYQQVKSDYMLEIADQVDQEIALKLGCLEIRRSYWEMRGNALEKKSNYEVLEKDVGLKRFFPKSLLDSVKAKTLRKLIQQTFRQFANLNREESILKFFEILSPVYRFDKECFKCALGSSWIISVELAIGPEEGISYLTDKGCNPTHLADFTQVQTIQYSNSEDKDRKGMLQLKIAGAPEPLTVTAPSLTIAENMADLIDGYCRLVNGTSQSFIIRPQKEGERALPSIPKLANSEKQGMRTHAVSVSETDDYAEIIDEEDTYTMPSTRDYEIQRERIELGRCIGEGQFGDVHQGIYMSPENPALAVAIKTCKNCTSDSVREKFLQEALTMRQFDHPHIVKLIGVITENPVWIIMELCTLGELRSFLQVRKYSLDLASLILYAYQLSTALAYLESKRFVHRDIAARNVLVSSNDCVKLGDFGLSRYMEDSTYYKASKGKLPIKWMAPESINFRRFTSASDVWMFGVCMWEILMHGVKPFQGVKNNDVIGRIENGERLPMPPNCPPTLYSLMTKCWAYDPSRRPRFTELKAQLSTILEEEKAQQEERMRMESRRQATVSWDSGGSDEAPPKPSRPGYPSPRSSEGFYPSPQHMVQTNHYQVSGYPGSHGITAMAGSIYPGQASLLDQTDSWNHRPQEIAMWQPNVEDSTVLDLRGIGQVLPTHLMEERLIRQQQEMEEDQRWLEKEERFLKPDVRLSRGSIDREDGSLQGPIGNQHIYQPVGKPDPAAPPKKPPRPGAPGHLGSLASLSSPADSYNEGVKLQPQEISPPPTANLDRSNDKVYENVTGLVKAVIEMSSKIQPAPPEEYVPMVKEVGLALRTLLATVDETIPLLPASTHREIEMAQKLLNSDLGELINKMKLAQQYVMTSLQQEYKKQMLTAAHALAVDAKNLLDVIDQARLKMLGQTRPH
Chain of Luciferin 4-monooxygenase (Photinus pyralis) (P08659 whole entry, looked up): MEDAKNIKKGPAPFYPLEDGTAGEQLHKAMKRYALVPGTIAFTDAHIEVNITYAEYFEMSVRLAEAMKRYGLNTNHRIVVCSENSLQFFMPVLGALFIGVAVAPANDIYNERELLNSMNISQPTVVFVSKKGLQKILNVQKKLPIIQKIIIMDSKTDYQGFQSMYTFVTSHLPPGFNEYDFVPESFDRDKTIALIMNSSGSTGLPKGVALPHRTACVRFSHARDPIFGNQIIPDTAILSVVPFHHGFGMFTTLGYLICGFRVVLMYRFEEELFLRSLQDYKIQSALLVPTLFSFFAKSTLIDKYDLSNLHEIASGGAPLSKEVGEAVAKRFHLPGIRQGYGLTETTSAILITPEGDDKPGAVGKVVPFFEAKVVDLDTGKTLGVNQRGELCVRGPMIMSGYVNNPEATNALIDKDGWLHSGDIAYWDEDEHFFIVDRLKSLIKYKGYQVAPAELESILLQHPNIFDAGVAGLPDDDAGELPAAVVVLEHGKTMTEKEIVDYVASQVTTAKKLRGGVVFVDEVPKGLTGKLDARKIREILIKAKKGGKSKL
Chain of Fibroblast growth factor 2 (Homo sapiens) (P09038 whole entry, looked up): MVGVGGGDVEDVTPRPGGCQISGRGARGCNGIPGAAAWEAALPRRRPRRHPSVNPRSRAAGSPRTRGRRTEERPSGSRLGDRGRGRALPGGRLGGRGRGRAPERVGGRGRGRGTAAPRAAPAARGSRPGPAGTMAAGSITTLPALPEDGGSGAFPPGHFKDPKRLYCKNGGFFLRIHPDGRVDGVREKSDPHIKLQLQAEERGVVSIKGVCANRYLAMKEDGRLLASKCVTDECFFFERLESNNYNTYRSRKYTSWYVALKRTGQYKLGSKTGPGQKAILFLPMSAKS
Chain of Follistatin (Homo sapiens) (P19883 whole entry, looked up): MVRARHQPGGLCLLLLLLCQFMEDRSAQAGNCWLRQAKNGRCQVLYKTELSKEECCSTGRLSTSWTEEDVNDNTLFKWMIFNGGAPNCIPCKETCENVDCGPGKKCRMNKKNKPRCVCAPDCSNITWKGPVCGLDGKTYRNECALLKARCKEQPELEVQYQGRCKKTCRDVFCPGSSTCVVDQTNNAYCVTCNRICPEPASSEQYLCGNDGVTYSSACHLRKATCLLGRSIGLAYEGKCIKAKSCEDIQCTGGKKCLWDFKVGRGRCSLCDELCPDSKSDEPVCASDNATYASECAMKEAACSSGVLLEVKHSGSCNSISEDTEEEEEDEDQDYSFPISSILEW

Regarding `CC(C)(C)N1CC=CC23O[C@@H]4C=CCCOC(=O)C4[C@H]2C(=O)N(CCCO)[C@@H]3C1=O` (stereo not given in full), the composite z-score in test [1] was -1.89; in test [2], -1.75; in test [3], -0.491; in [4], -1.66; in test [5], -0.103; in test [6], -0.464. In addition, the composite z-score was -0.292 in test [8] and -1.96 in test [9]. Further, the figures for the z-score in test [7] and in test [10] were -0.754 and -0.0881 (inactive), respectively.

In the case of `COc1ccc([Si](C)(C)[C@@H]2[C@@H](CC(=O)N(CCO)Cc3ccccc3)O[C@]3(C(=O)N(C)c4c(Br)cc(C)cc43)[C@H]2C)cc1`, the composite z-score in test [1] is 0.926; in [2], 0.304; in test [3], 0.19; in test [4], -0.537; in [5] it was 1.08; in [6], 0.957. The composite z-score came out at 1.17 in test [8] and 0.114 in [9]. In addition, the results for the z-score in test [7] and in [10] were -1.33 and -0.314 (inactive), respectively.

In the case of `COCCCNC(=O)[C@]1(Cc2ccccc2)N=C(c2ccc(OCCCO)cc2)O[C@@H]1c1ccccc1N=[N+]=[N-]`, the composite z-score in test [1] was 0.36; in [2], 1.22; in test [3], -0.0142; in [4], 0.977; in test [5] it was 1.25; in test [6], 0.401. Further, the figures for the composite z-score in [8] and in test [9] were 0.276 and 0.544, respectively. The z-score in test [7] is -0.141; in [10], -4.67 (inactive).

Consider `CN1C(=O)C2C=CC(C(O)COCc3ccccc3)N(Nc3ccccc3)C2C1=O` (stereo not given), for which the composite z-score is 0.563 in test [1]; 0.593 in [2]; 0.324 in test [3]; 0.711 in test [4]; 0.433 in [5]; -0.11 in [6]. In addition, the results for the composite z-score in test [8] and in [9] were 0.135 and 0.681, respectively. For the same molecule, the z-score in test [7] is 1.64; in test [10], 0.982 (inactive).

Turning to `COC(=O)[C@]1(Cc2ccccc2N=[N+]=[N-])N=C(c2ccc(OCCCO)cc2)O[C@@H]1c1ccccc1`, the composite z-score is 0.334 in [1]; 1.09 in test [2]; -0.141 in test [3]; 0.215 in [4]; 0.313 in test [5]; -0.101 in [6]. Also, the composite z-score in test [8] is -0.489; in test [9], 0.244. Moreover, the z-score in test [7] is 1.02; in [10] it was -2.2 (inactive).

Take `CN1C(=O)C2C=CC(C(O)c3ccc(F)cc3)N(N3CCCCC3)C2C1=O` (stereo not given): the composite z-score in test [1] is 2.59; in [2], 0.978; in test [3], 1.34; in [4], 0.167; in [5], 0.0756; in test [6] it was -0.627. Further, the composite z-score in test [8] is -1.21; in test [9], 1.38. The z-score in [7] was -0.0964; in test [10] it was 0.0216 (inactive).

For `CC(=O)NCCCC[C@@H]1NC(=O)[C@@H]2C[C@H](C(=O)NCCCC[N+](C)(C)C)[C@H](c3cccc(OCCO)c3)N2C1=O`, the composite z-score in test [1] is 1.5; in [2], -0.411; in test [3], 0.164; in test [4], -1.39; in test [5] it was 1.4; in test [6], 1.57. Besides, the composite z-score stood at 0.512 in test [8] and 0.994 in test [9]. Besides, the figures for the z-score in test [7] and in test [10] were -0.251 and 0.0595 (inactive), respectively.

For `CC(C)CN1C(=O)[C@@]2(Cc3ccccc31)c1ccccc1C(=O)N(Cc1ccccc1)[C@H]2c1ccc(CO)cc1`, the composite z-score was -0.966 in [1]; -1.28 in test [2]; -0.457 in [3]; -0.492 in test [4]; -1.72 in test [5]; -0.776 in [6]. Also, the composite z-score is -0.78 in test [8] and 0.145 in test [9]. Moreover, the values for the z-score in test [7] and in test [10] were -0.204 and -0.336 (inactive), respectively.

As for `COc1ccc(CCNC(=O)[C@@H]2c3ccccc3C(=O)N(Cc3ccccc3)[C@H]2c2ccc(CO)cc2)cc1`, the composite z-score is 0.597 in test [1]; 0.529 in test [2]; -0.0502 in test [3]; -0.279 in [4]; 0.987 in test [5]; 0.363 in [6]. In addition, the composite z-score in test [8] is 0.442; in test [9], 0.791. Moreover, the z-score in [7] is 1.77; in test [10], 0.582 (inactive).

As for `COC(=O)[C@]1(Cc2ccccc2CN=[N+]=[N-])N=C(c2ccc(OCCCO)cc2)O[C@@H]1c1ccccc1CN=[N+]=[N-]`, the composite z-score stood at 1.12 in [1]; 1.15 in [2]; 0.392 in test [3]; 0.518 in test [4]; 1.17 in test [5]; 0.838 in test [6]. In addition, the composite z-score was -0.222 in [8] and 0.609 in test [9]. Besides, the results for the z-score in test [7] and in test [10] were 1.02 and -1.41 (inactive), respectively.

Take `Cc1ccccc1C(O)C1C=CC2C(=O)N(Cc3ccccc3)C(=O)C2N1n1cnnc1` (stereo not given): the composite z-score is 1.54 in [1]; 1.05 in test [2]; -0.0602 in test [3]; 1.02 in test [4]; 1.07 in [5]; 0.188 in test [6]. Also, the figures for the composite z-score in test [8] and in test [9] were 0.694 and 0.429, respectively. Further, the z-score in [7] was -0.478; in test [10] it was 1.39 (inactive).

Consider `O=C1c2ccccc2[C@](Cc2ccccc2I)(C(=O)NC2CC2)[C@H](c2ccc(CO)cc2)N1Cc1ccccc1Cl`, for which the composite z-score turned out to be 1.07 in test [1]; 1.17 in test [2]; 0.344 in [3]; 0.0468 in test [4]; 1.23 in test [5]; 1.6 in [6]. The composite z-score in test [8] was found to be 0.0036; in [9], 0.86. In addition, the z-score in [7] is 0.756; in test [10], -0.0487 (inactive).

As to `COC(=O)[C@@]1(Cc2ccccc2)[C@H]2c3cc(C(=O)N4CCCC4)n(Cc4ccc(OC(F)(F)F)cc4)c3C[C@H]2CN1C(=O)c1ccccc1`, the composite z-score in test [1] is 1.52; in test [2], 1.24; in test [3], 0.653; in test [4], 0.892; in test [5], 0.575; in test [6], -0.65. The composite z-score in test [8] is -0.577; in test [9], 1.16. For the same molecule, the results for the z-score in [7] and in test [10] were 0.989 and 1 (inactive), respectively.

Consider `C=CCC(OC(C)=O)[C@@H]1[C@@H](N(Cc2ccc(-c3ccccc3)cc2)C(=O)c2cccc3ccccc23)c2cc(OCCCO)ccc2N1C(=O)c1ccc2ccccc2n1` (stereo not given in full), for which the composite z-score was 0.952 in test [1]; 0.138 in test [2]; 0.16 in [3]; -0.0282 in test [4]; 0.374 in [5]; 0.268 in test [6]. The composite z-score was 0.565 in test [8] and 0.139 in [9]. Besides, the z-score is 1.14 in [7] and -0.658 (inactive) in test [10].

For the molecule `COC(=O)[C@@]1(Cc2ccccc2)[C@H]2c3cc(C(=O)N4CCCC4)n(Cc4ccccc4)c3C[C@H]2CN1C(=O)c1ccccc1`, the composite z-score in [1] was 0.673; in test [2], 1.24; in [3] it was 0.756; in test [4], 0.524; in [5], 0.841; in test [6] it was -0.407. The composite z-score in test [8] was 0.272; in [9] it was 0.893. Besides, the z-score was 0.339 in test [7] and 0.886 (inactive) in test [10].

On to `CC(C)C[C@@H]1NC(=O)[C@@]23C(=O)N[C@@H](Cc4ccccc4)C2[C@H](C)[C@@]2(C)O[C@H]2C3/C=C/C/C=C\CNC(=O)[C@@H]2CCCN2C1=O` (stereo not given in full), for which the composite z-score in test [1] is 0.886; in [2] it was -1.05; in test [3], -0.0278; in [4], -0.94; in test [5], 0.368; in test [6], 0.392. Besides, the composite z-score was 0.571 in test [8] and -0.299 in test [9]. Besides, the z-score in test [7] was 0.579; in [10], 0.0046 (inactive).

(Values after PubChem BioAssay.)
